# In publication PMC5700166:
# Residue numbers refer to the chain shown, from its start.
# Experiments:
# Test in all cases: protein-binding microarray (PBM); PBM: ~300 nM protein, 6 mM HEPES pH 7.8, 80 mM KCl, 0.5 mM EDTA, 0.5 mM EGTA, 6% glycerol, 35 ng/ul poly-dIdC, 1% milk, 1 h, room temperature; Ap Aiptasia and Nv Nematostella (sea anemones) / Co Capsaspora / Aq Amphimedon (sponge) / Dm Drosophila / Hu human; RHD is the Rel homology domain; high values mean tight binding
# Settings in all cases: dsDNA, one strand shown
# [1] = target: T1, GST-Ap-NF-kB RHD (Exaiptasia pallida (Aiptasia), UniProt A0A913YAJ5 2-422)
# T1 sequence: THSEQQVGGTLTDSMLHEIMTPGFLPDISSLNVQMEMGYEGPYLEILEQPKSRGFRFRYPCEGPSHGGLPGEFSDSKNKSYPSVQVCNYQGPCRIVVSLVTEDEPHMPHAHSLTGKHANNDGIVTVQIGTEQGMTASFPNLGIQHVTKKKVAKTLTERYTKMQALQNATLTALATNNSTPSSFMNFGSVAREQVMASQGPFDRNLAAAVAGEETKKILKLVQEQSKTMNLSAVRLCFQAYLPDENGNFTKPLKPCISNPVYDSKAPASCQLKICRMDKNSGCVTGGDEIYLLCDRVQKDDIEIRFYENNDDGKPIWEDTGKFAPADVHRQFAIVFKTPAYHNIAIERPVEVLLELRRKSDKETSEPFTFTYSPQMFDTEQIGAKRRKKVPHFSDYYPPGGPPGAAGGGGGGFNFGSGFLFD
# [2] = target: T2, GST-Nv-NF-kB (Cys allele) (Nematostella vectensis, UniProt E5G601 2-411)
# T2 sequence: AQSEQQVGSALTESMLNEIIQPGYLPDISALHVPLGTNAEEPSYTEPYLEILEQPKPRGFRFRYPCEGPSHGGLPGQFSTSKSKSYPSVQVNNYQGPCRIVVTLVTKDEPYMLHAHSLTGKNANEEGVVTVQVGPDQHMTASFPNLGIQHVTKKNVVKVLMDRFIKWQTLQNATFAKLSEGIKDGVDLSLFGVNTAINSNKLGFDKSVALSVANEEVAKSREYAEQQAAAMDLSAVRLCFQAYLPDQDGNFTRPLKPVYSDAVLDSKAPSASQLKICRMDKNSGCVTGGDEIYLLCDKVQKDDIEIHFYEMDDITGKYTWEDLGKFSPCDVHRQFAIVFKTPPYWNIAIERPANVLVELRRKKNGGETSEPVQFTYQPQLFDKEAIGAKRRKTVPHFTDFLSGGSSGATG
# [3] = target: T3, GST-Nv-NF-kB (Ser allele) (Nematostella vectensis, UniProt A7UNT2 2-411)
# T3 sequence: T2 sequence with Q21R, C66S, S207N, E215Q, V217A, E225K, A268E, D399E
# [4] = target: T4, GST-Co-NF-kB (Capsaspora owczarzaki, UniProt F1ARL5 200-546)
# T4 sequence: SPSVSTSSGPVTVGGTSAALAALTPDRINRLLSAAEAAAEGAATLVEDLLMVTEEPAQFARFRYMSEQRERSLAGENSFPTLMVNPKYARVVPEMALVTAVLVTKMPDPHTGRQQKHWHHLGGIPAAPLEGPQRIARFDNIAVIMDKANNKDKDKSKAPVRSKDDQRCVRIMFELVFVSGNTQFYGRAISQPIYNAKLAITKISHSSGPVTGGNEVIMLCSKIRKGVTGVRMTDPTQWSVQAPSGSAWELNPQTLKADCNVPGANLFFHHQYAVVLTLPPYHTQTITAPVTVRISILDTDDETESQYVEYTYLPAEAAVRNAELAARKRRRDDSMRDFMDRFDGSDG
# [5] = target: T5, GST-Dm-Relish (Drosophila melanogaster, UniProt Q94527 99-473)
# T5 sequence: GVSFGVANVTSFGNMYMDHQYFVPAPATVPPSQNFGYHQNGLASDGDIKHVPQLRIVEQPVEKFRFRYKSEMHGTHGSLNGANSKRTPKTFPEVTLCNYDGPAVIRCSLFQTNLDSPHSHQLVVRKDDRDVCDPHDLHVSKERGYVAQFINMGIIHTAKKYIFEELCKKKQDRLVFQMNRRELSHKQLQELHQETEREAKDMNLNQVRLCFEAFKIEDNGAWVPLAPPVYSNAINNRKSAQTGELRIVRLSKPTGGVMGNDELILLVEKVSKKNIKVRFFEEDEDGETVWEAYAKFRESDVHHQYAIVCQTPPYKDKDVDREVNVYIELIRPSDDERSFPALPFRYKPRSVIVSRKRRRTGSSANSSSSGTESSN
# [6] = target: T6, GST-Aq-NF-kB (Amphimedon queenslandica, UniProt A9Y5G7 2-389)
# T6 sequence: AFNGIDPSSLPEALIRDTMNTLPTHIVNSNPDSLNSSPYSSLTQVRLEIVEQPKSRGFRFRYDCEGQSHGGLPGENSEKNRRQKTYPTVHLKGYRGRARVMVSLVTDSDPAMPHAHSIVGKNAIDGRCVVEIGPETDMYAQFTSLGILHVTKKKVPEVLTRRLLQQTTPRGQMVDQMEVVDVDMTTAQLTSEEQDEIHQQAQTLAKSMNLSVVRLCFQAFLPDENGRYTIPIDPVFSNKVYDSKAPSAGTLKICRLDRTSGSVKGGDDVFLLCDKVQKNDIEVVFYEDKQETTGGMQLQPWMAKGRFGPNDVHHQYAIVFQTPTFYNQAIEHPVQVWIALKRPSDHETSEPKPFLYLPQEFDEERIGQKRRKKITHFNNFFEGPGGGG
# [7] = target: GST-Hu-p50 (Homo sapiens, UniProt P19838 7-356)
# Sequence of GST-Hu-p50 (P19838 7-356): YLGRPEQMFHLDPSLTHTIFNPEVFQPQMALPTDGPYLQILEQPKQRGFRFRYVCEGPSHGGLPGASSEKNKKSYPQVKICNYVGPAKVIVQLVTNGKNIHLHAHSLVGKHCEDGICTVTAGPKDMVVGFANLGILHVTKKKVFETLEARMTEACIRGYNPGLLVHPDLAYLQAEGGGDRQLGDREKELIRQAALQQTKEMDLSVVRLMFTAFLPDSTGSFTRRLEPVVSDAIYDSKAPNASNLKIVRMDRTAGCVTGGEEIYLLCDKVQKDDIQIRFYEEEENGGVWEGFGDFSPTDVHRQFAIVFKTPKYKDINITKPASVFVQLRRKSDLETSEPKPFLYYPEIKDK
Sequence,binding signal [1],binding signal [2],binding signal [3],binding signal [4],binding signal [5],binding signal [6],binding signal [7]
CCGATTAACATCAGGGGAATAACTGATGTTAATCGGGTCTTGATTCGCTTGACGCTGCTG,6.5 z-score,8.18 z-score,7.95 z-score,7.09 z-score,9.39 z-score,6.98 z-score,5.61 z-score
CCGATTAACATCAAGGGGGAAAATGATGTTAATCGGGTCTTGATTCGCTTGACGCTGCTG,6.85 z-score,6.58 z-score,10.6 z-score,9.03 z-score,4.2 z-score,6.14 z-score,7.34 z-score
CCGATTAACATCAGGGGATGTGCTGATGTTAATCGGGTCTTGATTCGCTTGACGCTGCTG,3.15 z-score,3.45 z-score,5.32 z-score,1.81 z-score,1.41 z-score,2.79 z-score,3.33 z-score
CCGATTAACATCAGGGAGTACCCTGATGTTAATCGGGTCTTGATTCGCTTGACGCTGCTG,5.7 z-score,4.14 z-score,3.49 z-score,1.84 z-score,8.1 z-score,6.66 z-score,3.38 z-score
CCGATTAACATCACAAAGTCCCCTGATGTTAATCGGGTCTTGATTCGCTTGACGCTGCTG,7.77 z-score,7.32 z-score,7.65 z-score,2.97 z-score,7.95 z-score,6.4 z-score,6.44 z-score
CCGATTAACATCAAAAGAGTCCCTGATGTTAATCGGGTCTTGATTCGCTTGACGCTGCTG,5.39 z-score,5.99 z-score,5.71 z-score,1.5 z-score,5.32 z-score,5.91 z-score,4.6 z-score
CCGATTAACATCAGGAATCTCCCTGATGTTAATCGGGTCTTGATTCGCTTGACGCTGCTG,3.91 z-score,6.08 z-score,3.67 z-score,1.77 z-score,2.25 z-score,7.75 z-score,4.69 z-score
CCGATTAACATCACAAAAACCCCTGATGTTAATCGGGTCTTGATTCGCTTGACGCTGCTG,7.23 z-score,7.23 z-score,6.81 z-score,2.92 z-score,8.1 z-score,6.48 z-score,6.99 z-score
CCGATTAACATCAAGGGGATTTATGATGTTAATCGGGTCTTGATTCGCTTGACGCTGCTG,7.79 z-score,9.15 z-score,11.3 z-score,3.44 z-score,8.3 z-score,6.25 z-score,7.34 z-score
CCGATTAACATCAGGGACGTCCCTGATGTTAATCGGGTCTTGATTCGCTTGACGCTGCTG,7.37 z-score,7.13 z-score,4.26 z-score,1.08 z-score,6.25 z-score,8.52 z-score,4.54 z-score
CCGATTAACATCATTTCCCTTGCTGATGTTAATCGGGTCTTGATTCGCTTGACGCTGCTG,2.33 z-score,3.78 z-score,3.79 z-score,1.62 z-score,1.3 z-score,3.29 z-score,2.9 z-score
CCGATTAACATCAAGGGGGAATATGATGTTAATCGGGTCTTGATTCGCTTGACGCTGCTG,7.61 z-score,8.35 z-score,9.33 z-score,7.86 z-score,4.64 z-score,6.45 z-score,6.95 z-score
